The assay concerns the target T1, ETS1 (UniProt P14921).
T1 sequence: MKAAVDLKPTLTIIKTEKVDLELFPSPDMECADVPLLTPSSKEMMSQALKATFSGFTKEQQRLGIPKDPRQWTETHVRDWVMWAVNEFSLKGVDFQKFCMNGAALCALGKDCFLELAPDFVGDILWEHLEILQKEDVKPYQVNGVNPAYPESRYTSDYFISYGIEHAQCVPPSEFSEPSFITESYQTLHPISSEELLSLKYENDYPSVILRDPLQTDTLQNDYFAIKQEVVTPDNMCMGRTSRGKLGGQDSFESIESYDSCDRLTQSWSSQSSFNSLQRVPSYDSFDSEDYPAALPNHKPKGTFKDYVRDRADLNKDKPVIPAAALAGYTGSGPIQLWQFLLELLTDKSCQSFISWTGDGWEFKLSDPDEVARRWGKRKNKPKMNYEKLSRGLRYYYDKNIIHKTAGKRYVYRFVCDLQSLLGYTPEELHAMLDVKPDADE
Description: TF binding intensity (PBM fluorescence), negative control probe (arbitrary fluorescence units); higher = stronger binding. The procedure:
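gcPBM negative-control 36-bp genomic probes lacking TF binding sites. Each was incubated with recombinant human ETS1 or RUNX1 alone and detected by antibody fluorescence. Values are medians over replicate spots (4 spots for the ETS1-RUNX1 arrays, 3 for the ETS1-ETS1 array). The probes sit in constant array flanks that are not printed.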
Regarding “TTCTTCCCACCGCAGGGCATCTGCACGGGCCGCTCA (protein concentration 10 nM)”, the TF binding intensity worked out at 125. Sequence “CCATCGATGAAAAGGCTGCTATCTCTCGCTGATGGG (protein concentration 10 nM)” returned a TF binding intensity of 139. Regarding “GGCAAGCTTATATAGTTTGCTTCATAAAACTCTATT (protein concentration 10 nM)”, the TF binding intensity amounted to 119. Under “CTATAGTATGTCAAAACCACAAAGACAATGTGCAGC (protein concentration 1 nM)” stands 466; under “TTATCAAGTGAATCAAGCCATTGTCGGGTCGAAATA (protein concentration 10 nM)”, 117; under “GCGTTCGAGGGACACTGGACATCTGGTGGCCCTCCA (protein concentration 10 nM)”, 93.7.

(Values after the supplement of paper PMC10681739.)
